The whole screen tested about 65,000 compounds, of which about 2,100 (3.2%) showed an effect of 50% or more. The median lay at about -52%. The sample as a whole holds a higher share of strong results than the screen did.

Consider 68 compounds from ChEMBL document CHEMBL4513216, “Probing the Open Global Health Chemical Diversity Library for Multistage-Active Starting Points for Next-Generation Antimalarials” (ACS Infect Dis, 2020).

This assay deals with Plasmodium falciparum. As to the kind of experiment: Screen against P. falciparum Asexual Blood Stage (ABS), at 5uM. In kind it is functional, Dd2. To be noted: tested at 5 uM.
As to `O=C(C1=COCCO1)N1CC(Oc2nc3c(C(F)(F)F)cccc3s2)C1`, the INHIBITION is -41.7%.

`COCc1noc(CN2CCCCC2CCc2cccs2)n1` (stereo not drawn): the INHIBITION is reported as -172%.

Take `CN(C)c1ccc(C(=O)N(CCO)CC2CC2)c(F)c1`: the INHIBITION was -93.3%.

`CCc1noc(C2CCCCN2C(=O)c2cccs2)n1` (stereo not drawn): the INHIBITION was -105%.

For the compound `OC1(CN2CCCC2)CCCN(Cc2c[nH]c(CC3CCCC3)n2)C1` (stereo not drawn), the INHIBITION turned out to be 37.2%.

For `Cc1ccc(C(=O)O)cc1CNC(=O)CN1CC[C@](C)(O)C(C)(C)C1`, the INHIBITION was -0.0274%.

Take `COc1cc(Cl)cc(CN2CCCC(N3CCCC3)C2)c1OC` (stereo not drawn): the INHIBITION is 64.1%.

Consider `COc1cccc(CN2CCCC(Nc3cccc(F)c3)C2)c1O` (stereo not drawn), for which the INHIBITION worked out at 67.3%.

Regarding `CCc1ncc(CN2C[C@@H]3C[C@@H](O)CN3C[C@@H]2Cc2ccccc2)cn1`, the INHIBITION is on record as -55%.

For `O=C(c1ccco1)N1CCCC2(CCN(c3nncs3)C2)C1` (stereo not drawn), the INHIBITION is recorded as -157%.

Consider `Cc1cc2n(n1)CC(CNCc1ccc(-n3cccn3)nc1)CN2` (stereo not drawn), for which the INHIBITION was 15.1%.

For the compound `COc1cc(CNCc2ccc(NC(=O)NC(C)C)cc2)cc(OC)c1`, the INHIBITION is recorded as -65.3%.

`CN(C)CC1(O)CCCN(c2nc(-c3ccccc3)no2)CC1` (stereo not drawn): the INHIBITION was -61.2%.

Turning to `O=C(NC1CCCN(c2ccccc2Cl)C1)c1c[nH]nn1` (stereo not drawn), the INHIBITION is listed as -144%.

For the compound `CCc1nc(CC(=O)N2CCn3c(C)nnc3C2)cs1`, the INHIBITION is -18.3%.

With `Cc1nn(C)c2cn(C(C)C(=O)NCc3cccc(F)c3)nc12` (stereo not drawn), the INHIBITION is listed as -32%.

Regarding `Cc1cc(C)n(CC(=O)NC(Cc2ccsc2)c2ccccn2)c(=O)n1` (stereo not drawn), the INHIBITION is reported as -151%.

With `CC(C(=O)N1CCCN(Cc2ccc(C#N)cc2)CC1)n1ccnc1` (stereo not drawn), the INHIBITION is -20.3%.

On to `Cc1cc(NC(=O)NCC(O)c2ccc(F)cc2)n(C)n1` (stereo not drawn), for which the INHIBITION is reported as 18.3%.

Regarding `COc1ccccc1C1CNCCN1C(=O)c1ccc(F)cc1` (stereo not drawn), the INHIBITION was 69.7%.

Turning to `Cc1cc(CNC(=O)NCC(O)c2cccc(C(F)(F)F)c2)no1` (stereo not drawn), the INHIBITION is -34.1%.

Regarding `Cc1nc(-c2cc(F)c3c(c2)CC(CN)O3)c[nH]1` (stereo not drawn), the INHIBITION worked out at 53.7%.

As to `c1ccc(-c2ncc(CN3CCCCC3CCn3cccn3)cn2)nc1` (stereo not drawn), the INHIBITION amounted to 51%.

Turning to `Cn1cc(CN2CCc3ccc(=O)n(CC4CC4)c3CC2)cn1`, the INHIBITION is -67.9%.

`Cc1cccc(CN2CCc3nnc(CN(C)C)n3CC2)n1`: the INHIBITION was -108%.

For `Cc1nc(CCNC2CCN(Cc3ccccc3)C2)sc1C` (stereo not drawn), the INHIBITION is listed as 53.5%.

Consider `Cn1ccnc1CN1CCN(Cc2ccncc2)[C@@H]2CS(=O)(=O)C[C@@H]21`, for which the INHIBITION was -33.9%.

Take `Cc1ccc(C(=O)N2CCC(c3n[nH]c(C4CC4)n3)CC2)cc1F`: the INHIBITION is -91.9%.

As for `O=C(c1cccn1-c1ccc2c(c1)OCCO2)N1CCCC1`, the INHIBITION worked out at 9.62%.

Regarding `CSc1ccc(-c2nc(CN3C[C@@H](C)NC[C@@H]3C)c(C)o2)cc1`, the INHIBITION is given as -61.5%.

As to `O=C(Cc1ccsc1)N1C[C@H]2CCC[C@@]2(COCc2ccccn2)C1`, the INHIBITION is -116%.

For `CC(=O)N1CCO[C@@H]2CN(S(=O)(=O)c3ccc(F)cc3)CC[C@@H]2C1`, the INHIBITION amounted to -83.8%.

In the case of `Cc1cc(=O)[nH]c(=O)n1Cc1ncc(-c2ccccc2C(=O)O)s1`, the INHIBITION is -46.1%.

With `COc1ccc(CNC(C)c2cccc(Cl)c2)c(OC)c1OC` (stereo not drawn), the INHIBITION is given as 43.3%.

For `O=C1[C@H]2CN(c3ncccn3)C[C@H]2CN1CC1CC1`, the INHIBITION is -51.9%.

Take `COCCN(C)C[C@H]1C[C@H](CO)CN(C(=O)c2ccc(=O)n(C)c2)C1`: the INHIBITION is reported as -100%.

`Cc1nccn1CCC1CCCCN1Cc1ccc(O)cc1Cl` (stereo not drawn): the INHIBITION was 24.6%.

`O=C(c1cccs1)N1C[C@H]2CCC[C@@]2(COCC2CCOCC2)C1`: the INHIBITION worked out at -18.1%.

Regarding `Cc1occc1C(=O)N1C[C@@H]2CCCO[C@@H]2[C@H](NC(=O)CC2CC2)C1`, the INHIBITION is reported as -27.2%.

As to `CC(C)c1ncc2c(n1)CN(Cc1nnc(Cc3ccccc3)o1)CC2`, the INHIBITION was -45.2%.

Regarding `CCC1(CC)C(=O)NC(=O)N/C1=N/c1cccc(OC)c1`, the INHIBITION is -27.2%.

Turning to `Cc1cccc(-c2nc(N)nc3c2CN(C(=O)c2cc(C)n[nH]2)C3C)c1` (stereo not drawn), the INHIBITION is on record as 32.2%.

Regarding `CC(C)N[C@@H]1CC[C@@H]1NC(=O)c1ccccc1OC(F)(F)C(F)F`, the INHIBITION turned out to be 54.4%.

In the case of `O=C(C1CC1)N1CCC2(CC1)COCCN2Cc1ccc(F)cc1`, the INHIBITION is recorded as -40.7%.

Consider `CCc1ccc(CN2CCC3(CC2)C(=O)N(C)CCN3CC2CC2)cc1`, for which the INHIBITION came to 68.9%.

Turning to `COCC(=O)N1CCC2(COCc3cnc(N4CCOCC4)nc32)C1` (stereo not drawn), the INHIBITION was -38%.

As for `CC(NCc1cccc(Cl)c1)c1ccc(OCC(=O)NC2CC2)cc1` (stereo not drawn), the INHIBITION is given as 51.7%.

For `CCC(C(=O)Nc1ccc(-c2nc(C)n[nH]2)cc1)N1CCCC1=O` (stereo not drawn), the INHIBITION is recorded as -34.4%.

For the compound `COc1cccc(OCCc2nc3c(cc2C(N)=O)CCC3)c1`, the INHIBITION is -58.5%.

Turning to `CCCc1nc2c(c(C)c(C)n2Cc2ccncc2)c(N)c1CC`, the INHIBITION is on record as 60.3%.

As to `CCc1nc(C)c(C(=O)N2C[C@@H](C(=O)O)[C@H](C3CC3)C2)s1`, the INHIBITION is -112%.

For `CN(Cc1cccnc1)C1CC2(CCN(Cc3cccnc3)CC2)C1`, the INHIBITION is -8.45%.

In the case of `c1ccc(Cc2noc(CN3CCc4cncnc4C3)n2)cc1`, the INHIBITION was -48.8%.

On to `O=C1CC[C@H]2[C@H](CCN2c2ncccn2)N1c1ccccc1`, for which the INHIBITION is on record as -72.8%.

As for `CC(C)n1nc(CN(C)C)c2c1CN(C(=O)CC1CC1)CC2`, the INHIBITION is reported as -91.2%.

Consider `CCOC(=O)[C@H]1[C@@H](O)C(=O)N(C)C12CCN(C(=O)CC1CCCC1)CC2`, for which the INHIBITION is -1.62%.

Consider `c1cnc(N2CC[C@@H](N3CCOCC3)[C@@H]2Cc2ccncc2)nc1`, for which the INHIBITION is recorded as -78%.

Consider `CN(C)C[C@@H]1CCC[C@@H]2CN(c3nccc(C(F)(F)F)n3)C[C@@H]21`, for which the INHIBITION came out at 64.8%.

Take `Cc1cnccc1-c1cnn(CCNC(=O)c2ccccn2)c1C1CC1`: the INHIBITION was 40.2%.

With `CC1CN(Cc2ccccc2)CCCN1CCS(C)(=O)=O` (stereo not drawn), the INHIBITION is 39.2%.

For the compound `OC(c1ccccn1)C1CCN(Cc2cc3n(n2)CCNC3)CC1` (stereo not drawn), the INHIBITION was -27.2%.

With `Cc1nc(CN2CCCC2Cn2cncn2)nc2ccccc12` (stereo not drawn), the INHIBITION was -14.5%.

Take `CCc1nc(CC(=O)N2CCn3c(nnc3C(F)(F)F)C2)cs1`: the INHIBITION is listed as -206%.

Take `COc1ccc(-c2cc(CNc3ncnc4c3CCNCC4)no2)cc1`: the INHIBITION is recorded as 16%.

`CC(C)OCCCN1CCCC(c2nc3ccccc3n2C(C)C)C1` (stereo not drawn): the INHIBITION came out at 56%.

In the case of `Cc1ccc(N2CC[C@H]3O[C@@H](C(=O)N4CCCO4)CC[C@H]32)nn1`, the INHIBITION is listed as -24.1%.

With `COc1ccc(-c2cn(CCn3c(C)cc(C)nc3=O)nn2)cn1`, the INHIBITION is reported as -102%.

For the compound `CCc1ccc(CN2CCc3c(nnn3C)C2COC)cc1` (stereo not drawn), the INHIBITION is -44.1%.
